Active and inactive are the calls of the source.
Molecular target: NADPH oxidase 2 (Homo sapiens) (UniProt P04839)
Test: NOX2-dependent H2O2 signal modulators, primary screen, NOX inhibitor project, cell-based, HEK293-NOX2, PMA-stimulated, Amplex Red fluorescence (AID 1159); note: test concentration not given here
Conditions: 45 min, higher = more signal, called active from +8 up or from −8 down

Chain of NADPH oxidase 2 (Homo sapiens) (P04839 whole entry, looked up): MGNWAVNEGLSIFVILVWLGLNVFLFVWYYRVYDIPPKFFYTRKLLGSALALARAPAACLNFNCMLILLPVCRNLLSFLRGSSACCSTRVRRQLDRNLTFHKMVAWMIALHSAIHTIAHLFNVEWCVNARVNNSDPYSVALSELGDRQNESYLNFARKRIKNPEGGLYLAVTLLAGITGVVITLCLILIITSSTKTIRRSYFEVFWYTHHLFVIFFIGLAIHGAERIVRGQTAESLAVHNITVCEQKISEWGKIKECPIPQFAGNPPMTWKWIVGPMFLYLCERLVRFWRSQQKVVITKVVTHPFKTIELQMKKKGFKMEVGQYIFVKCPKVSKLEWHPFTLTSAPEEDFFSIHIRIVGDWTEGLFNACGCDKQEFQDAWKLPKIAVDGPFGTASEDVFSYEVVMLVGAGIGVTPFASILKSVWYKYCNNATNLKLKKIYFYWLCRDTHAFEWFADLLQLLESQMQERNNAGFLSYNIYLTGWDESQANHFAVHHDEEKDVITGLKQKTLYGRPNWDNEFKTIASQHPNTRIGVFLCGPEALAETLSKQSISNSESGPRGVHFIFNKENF

z-score, inactive:
COCCOC(=O)N1C(=O)[C@@]2(c3ccccc31)[C@H](c1ccc(OCCO)cc1)N1[C@H](c3ccccc3)[C@H](c3ccccc3)OC(=O)[C@H]1[C@@H]2C(=O)N1CCCCCCC1 0.918
CCCCCN1CC=CC23O[C@@H]4/C=C\CCC(C)OC(=O)C4[C@H]2C(=O)N(CCCCCCO)[C@@H]3C1=O (stereo not given in full) 1.25
COCCOC(=O)N1C(=O)[C@@]2(c3ccccc31)[C@H](c1ccccc1OCCO)N1[C@H](c3ccccc3)[C@H](c3ccccc3)OC(=O)[C@H]1[C@@H]2C(=O)N1CCCCCCC1 0.168
C=C[C@@H](OC)[C@H](OC(=O)Nc1ccc(SC)cc1)c1ccc(OCCO)cc1 0.403
COC(=O)[C@@]1(Cc2ccc(F)cc2)[C@H]2c3cc(C(=O)N(C)C)n(Cc4c(CO)[nH]cc(C)c4=O)c3C[C@H]2CN1C(=O)c1ccccc1 0.31
Cc1ccccc1C(O)C1C=CC2C(=O)N(c3ccccc3)C(=O)C2N1Nc1ccc([N+](=O)[O-])cc1 (stereo not given) -1.29
COc1cc(NN2C(C(O)c3cc(OC)c(OC)c(OC)c3)C=CC3C(=O)N(c4ccccc4)C(=O)C32)cc(OC)c1OC (stereo not given) -3.35
C=CCC(OC(C)=O)[C@@H]1[C@@H](N(Cc2cccc3ccccc23)C(=O)c2cccc3ccccc23)c2cc(OCCCO)ccc2N1C(=O)c1ccc2ccccc2c1 (stereo not given in full) -2.77
COC(=O)[C@@]1(Cc2ccccc2)[C@H]2c3cc(C(=O)N4CCCC4)n(CCSCCO)c3C[C@H]2CN1C(=O)c1ccccc1 0.957
Cc1cccc([C@H]2C[C@H]3C(I)=C[C@@H]2C(=O)[C@]32CO2)c1 -0.942
O=C1C2C=CC(C(O)C=Cc3ccc([N+](=O)[O-])cc3)N(Nc3ccccc3)C2C(=O)N1c1ccccc1 (stereo not given) -1.72
CC(=O)NCCCC[C@@H]1NC(=O)[C@H]2C[C@@H](C(=O)NCCCCCNC(=O)CS)[C@@H](c3cccc(OCCO)c3)N2C1=O 1.87
C=C[C@H](C)[C@H](OC(=O)Nc1ccc(OC)cc1)c1ccc(OCCO)cc1 -0.288
CCOC(=O)C[C@H]1[C@H](OC(=O)c2ccc(C(=O)c3ccccc3)cc2)[C@@H](NC(=O)CC(C)C)c2cc(OCCCO)ccc2N1C(=O)Cc1ccc(OC)cc1 -0.354
Cc1ccccc1C(O)C1C=CC2C(=O)NC(=O)C2N1Nc1ccc(Cl)cc1Cl (stereo not given) -0.254
COc1cc2c(cc1O)C(c1ccc(CN3CCCC3)cc1)N(C)CC2 (stereo not given) -1.63
COc1ccc([Si](C)(C)[C@@H]2[C@@H](CCn3cc([C@H](O)c4ccccc4)nn3)O[C@]3(C(=O)N(Cc4cccc(N5C(=O)c6cccc7cccc5c67)c4)c4ccccc43)[C@H]2C)cc1 1.08
CC(C)(C)OC(=O)CC[C@]1(C(=O)N2CCCCC2)COC(c2ccc(OCCCO)cc2)=N1 -2.59
COCCOC(=O)N1C(=O)[C@@]2(c3cc(C#CC4=CCCCC4)ccc31)[C@H](c1ccc(O)cc1)N1[C@H](c3ccccc3)[C@H](c3ccccc3)OC(=O)[C@H]1[C@@H]2C(=O)NC[C@H](O)c1ccccc1 1.5
CN(C)CCCCCCNC(=O)[C@@H]1C[C@@H]2C(=O)N[C@@H](CCCCN)C(=O)N2[C@@H]1c1ccc(O)cc1 -0.0284
Cc1ccc(N2C(=O)c3ccccc3[C@](C)(C(=O)NCc3ccccc3)[C@@H]2c2ccc(CO)cc2)nc1 0.37
C=C[C@@H](C)[C@@H](OC(=O)Nc1ccc(SC)cc1)c1ccc(OCCO)cc1 -1.21
C=C(/C(=C/C[C@@H](OC(=O)c1ccncc1)c1cccc(OCCO)c1)c1cnc2ccccc2c1)C(C)C -1.34
O=c1cccc(-c2ccco2)o1 0.523
O=C1C2C=CC(C(O)c3cc(C(F)(F)F)cc(C(F)(F)F)c3)N(Nc3ccccc3F)C2C(=O)N1c1ccccc1 (stereo not given) -0.648
O=C(N1CCOCC1)[C@@]1(CCS(=O)(=O)c2ccccc2)N=C(c2ccc(OCCCO)cc2)O[C@H]1c1ccccc1 0.386
COCCCNC(=O)[C@@]1(Sc2ccc(C)cc2)CC(=O)N(C(C)C)[C@@H]1c1ccc(CO)cc1I 1.77
C=C(C)[C@@H]1CC=C(C(O)C2C=CC3C(=O)N(c4ccccc4)C(=O)C3N2Nc2ccc(C#N)cc2)CC1 (stereo not given in full) -1.94
C=C(COC)/C(=C/C[C@@H](OC(=O)c1ccncc1)c1ccccc1OCCO)c1cc(C(=O)OC)ccc1OC -0.97
CC(C)C[C@@H]1NC(=O)[C@@H]2C[C@H](C(=O)NCCCCCC[N+](C)(C)C)[C@H](c3cccc(OCCO)c3)N2C1=O 2.3
O=C1C2C=CC(C(O)c3ccco3)N(Nc3ccccc3)C2C(=O)N1c1ccccc1 (stereo not given) -1.61
CCOC(=O)C[C@H]1[C@H](OC(=O)c2ccc(-c3ccccc3)cc2)[C@@H](NC(=O)Cc2ccc(OC)cc2)c2cc(OCCCO)ccc2N1C(=O)Cc1ccc(OC)cc1 0.818
CCOC(=O)C1=CC[C@@H](c2ccccc2)N(S(=O)(=O)c2ccc(C)cc2)[C@H]1c1cccc(OC)c1 0.537
CN1C=C(C(=O)OCCS(C)(=O)=O)C(C(=O)OCCS(C)(=O)=O)=CC(c2ccc(CO)cc2)=CC1c1cccs1 (stereo not given) -0.937
COC(=O)C(CC#Cc1ccc2c(c1)[C@]1(C(=O)N2)[C@H](c2ccc(OCCO)cc2)N2[C@H](c3ccccc3)[C@H](c3ccccc3)OC(=O)[C@H]2[C@@H]1C(=O)N1CCN(c2ncccn2)CC1)C(=O)OC 1.46

From PubChem BioAssay
